Broadly, the inhibition is the relative decrease from the control value, in per cent.

Hit rate of the full screen: of about 97,000 compounds, about 520 (0.54%) were called active. For the sample, actives were picked, then their nearest neighbours and some compounds at random. Values without a mark were called inactive.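 The calls were made as follows: active = inhibition of 50% or more in the single-concentration screen; inactive = inhibition below 50%.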

The experiment deals with Serine/threonine-protein kinase PLK1 (Homo sapiens) (UniProt P53350). Briefly: human PLK1 kinase inhibitors, primary screen, biochemical, TR-FRET (AID 619).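 Also: 0% = DMSO max control and 100% = H-89 dihydrochloride min control.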 The settings on record: recombinant PLK1 kinase, TR-FRET peptide phosphorylation; at 10 µM; active compounds read high.
Serine/threonine-protein kinase PLK1 (Homo sapiens), sequence (P53350 whole entry, looked up): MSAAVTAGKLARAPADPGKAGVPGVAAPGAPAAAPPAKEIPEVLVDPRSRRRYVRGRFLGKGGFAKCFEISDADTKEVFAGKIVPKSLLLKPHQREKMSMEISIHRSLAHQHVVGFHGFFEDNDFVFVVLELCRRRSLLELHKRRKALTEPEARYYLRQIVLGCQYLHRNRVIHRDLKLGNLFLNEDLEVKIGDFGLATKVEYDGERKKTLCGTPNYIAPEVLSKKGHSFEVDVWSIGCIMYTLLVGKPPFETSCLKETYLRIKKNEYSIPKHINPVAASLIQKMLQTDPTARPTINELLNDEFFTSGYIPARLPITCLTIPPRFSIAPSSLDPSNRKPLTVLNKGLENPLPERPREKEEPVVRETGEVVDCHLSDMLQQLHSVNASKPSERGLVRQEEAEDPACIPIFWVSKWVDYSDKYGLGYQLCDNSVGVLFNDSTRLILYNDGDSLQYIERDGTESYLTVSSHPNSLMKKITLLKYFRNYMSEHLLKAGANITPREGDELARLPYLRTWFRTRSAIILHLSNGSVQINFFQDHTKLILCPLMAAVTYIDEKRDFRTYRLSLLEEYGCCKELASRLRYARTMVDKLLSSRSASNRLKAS
In the case of `Cc1ccc(-n2c(CNc3ccc(F)cc3)nnc2SCC(=O)N2CCOCC2)cc1`, the inhibition is -8.34%. The same measure for `CCn1c(C)nc2c1C(=O)c1ccccc1C2=O`: -6.21%; for `O=C(Nc1ccccc1Cl)O/N=C(/c1ccccc1)c1ccccn1`: -2.38%.

Turning to `CN1CCN(c2cc(=O)n(-c3ccc(Cl)cc3)c(=O)[nH]2)CC1`, the inhibition was 67.4% (active). With `Fc1ccc(N2N=C(c3cccs3)CC2c2ccco2)c(F)c1` (stereo not drawn), the inhibition is -0.33%. Next, `CCOc1ccc(S(=O)(=O)N2CCCCCC2)c2ccccc12`: -17.7%; `COc1ccccc1NS(=O)(=O)N(C)C`: -7.41%. Next, `O=c1cc(C(F)(F)F)[nH]c(=O)n1C1CCCCC1`: -12.1%. Next, `C=CCn1c(SCc2c(C(=O)OC)sc(N)c2C(=O)OC)nnc1-c1ccc(Cl)cc1`: 0.32%; `C[N+]1(CCNC(=O)/C=N/O)CCCCC1`: 95.9% (active).

As for `Cc1c(Cl)c([N+](=O)[O-])nn1Cc1ccc(C(=O)N/N=C\c2cc(Cl)ccc2O)o1`, the inhibition is -11.3%. Next, `C=CCn1cnc2scc(-c3ccccc3)c2c1=O`: -17.6%; `Nc1ccc(-n2nncc2-c2ccco2)cc1`: -4.39%. For `CN1/C(=C\C=C2\N=C(c3ccc(F)cc3)OC2=O)C(C)(C)c2ccccc21`, the inhibition is -25.2%. The same measure for `Cc1cccc(C(=O)Nc2ccccc2-c2nnn(CC(=O)Nc3ccc4c(c3)OCCO4)n2)c1`: -19.8%. The same measure for `CCOC(=O)N1CCN(C(c2cccnc2)c2ccc3cccnc3c2O)CC1` (stereo not drawn): 5.49%; for `Cc1cccc(S(=O)(=O)CC(=O)Nc2nc(-c3ccccc3)cs2)c1`: -1.62%; for `Cc1cccc(N2C(=O)C3C(c4ccccc4)OC4(C(=O)c5ccccc5C4=O)C3C2=O)c1` (stereo not drawn): -6.04%. The same measure for `COc1ccc(C(=O)c2c(C)oc3cc([N+](=O)[O-])c(O)c([N+](=O)[O-])c23)cc1`: -2.19%; for `CC1CC(C)CN(C(=O)CSc2nnc(CSc3ncccn3)n2C)C1` (stereo not drawn): -3.56%; for `CCCCNc1nc2c(c(=O)[nH]c(=O)n2C)n1CCOc1ccccc1`: -13.6%. As for `CN(C)/C=C/C(=O)c1ccccc1F`, the inhibition is -7.63%. Regarding `COc1ccc(NCc2nnc(SCc3ccccc3)n2-c2ccc(OC)cc2)cc1`, the inhibition was -14.5%. Next, `CC(=O)c1ccc(OCCN2CCOCC2)cc1`: -17.4%. As for `COc1ccc(-c2nnc(SCC(=O)NC3CCCCC3)o2)cc1OC`, the inhibition was -12.8%. In the case of `Cc1ccc(N2C(=O)S/C(=C/c3cn(C)c4ccccc34)C2=O)cc1`, the inhibition was -7.68%. Regarding `CC(=O)c1cnn(-c2cc(Oc3ccc(F)cc3)ncn2)c1C`, the inhibition was -5.47%.

With `CNC(=O)CN1C(=O)c2ccccc2S1(=O)=O`, the inhibition is 58.4% (active). The same measure for `CCN1C(=O)C(CC(=O)Nc2cc(C)ccc2C)SC1=Nc1ccc(S(N)(=O)=O)cc1` (stereo not drawn): -2.89%. For `Cc1nn(C)c(Oc2ccccc2)c1[N+](=O)[O-]`, the inhibition is -6.21%.

Consider `COc1ccc(/C=C/C(=O)Nc2c(C)nn(C)c2C)cc1COc1ccc(Br)cc1`, for which the inhibition is -7.02%.

With `Cc1ccc(NC(=O)c2ccc(CSc3ncnc4nc[nH]c34)cc2)c(C)c1`, the inhibition was 27.2%. The same measure for `CCc1c(C)nc2cc(C)[nH]n2c1=O`: -1.93%; for `CCn1c(SCCC(C)C)nnc1-c1c[nH]c2ccccc12`: 57.8% (active); for `Cc1c(Nc2cc(N3CCCC(C)C3)c3nonc3c2[N+](=O)[O-])c(=O)n(-c2ccccc2)n1C` (stereo not drawn): -8.74%. Consider `O=C(CSc1ncnc2c1cnn2CCc1ccccc1)Nc1ccc(F)cc1`, for which the inhibition was -7.32%.

`Cc1nc2nc(C)c(CCC(=O)N3CCN(c4ccccc4)CC3)c(C)n2n1`: the inhibition was 4.83%. As for `COc1ccc(C2=Nc3cc(C)ccc3OC2)cc1`, the inhibition was -6.91%. As to `Cc1ccc(Nc2nc(C)cc(C)c2C(N)=O)cc1`, the inhibition was -8.3%. Turning to `O=C(O)CCC(=O)NCc1ccc(C(=O)O)cc1`, the inhibition was -9.7%. Next, `C=CCn1c(Cn2nnc3ccccc32)nnc1SCC(=O)N/N=C/c1cc(Br)cc(OC)c1O`: -6.54%. The same measure for `COC(=O)/C=C/C(=O)NCc1ccco1`: -9.17%. Next, `C=CCn1c(SCC(=O)c2c(N)n(C)c(=O)n(C)c2=O)nc2sc(CC)cc2c1=O`: -9.06%; `CCN(CC)C(=O)CSc1nnc(C2CCCCC2)o1`: -6.95%. In the case of `O=C1c2ccccc2C(=O)N1CC1c2ccccc2CCN1S(=O)(=O)c1ccccc1` (stereo not drawn), the inhibition was -13.2%.

Consider `CCC(C)NC(=O)CCCc1ccccc1` (stereo not drawn), for which the inhibition was 3.26%. Next, `O=C(NCCCCCCCCCNC(=O)C(F)(F)F)C(F)(F)F`: -9%. Next, `O=C(/C=C/c1ccccc1)N/C(=C/c1ccccc1)C(=O)Nc1ccccc1O`: -4.44%; `CCOC(=O)C1=C(NC(=S)NC(=O)c2ccccc2)c2ccccc2CC1(C)C`: 5.6%. For `CCC(=O)NNc1cc(=O)c2c(=O)n(C)c(=O)n(C)c2[nH]1`, the inhibition is -9.06%. The same measure for `Cn1nc(-c2ccccc2)c(CSc2cccc(Cl)c2)c1Cl`: -5.77%; for `Cc1nc2cc(NC(=O)CSc3nc4c(C)cccc4cc3C#N)ccc2s1`: -34.1%. Next, `O=c1[nH]c(CCl)nc2cc(-c3ccc(Cl)cc3)sc12`: -15.1%; `CC(=O)N/C(=C/c1ccc(Cl)cc1)C(=O)NCCc1c[nH]c2ccccc12`: -8.99%; `O=C(Nc1ccc(S(=O)(=O)N2CCc3ccccc3C2)cc1)c1ccccc1`: -9.1%. Next, `CCOC(=O)N1CCC(N(CCOC)C(=O)Nc2ccc(C)c(C)c2)CC1`: -7.06%; `Cc1ccccc1CSCCNC(=O)c1ccc(Cl)c(S(=O)(=O)N2CCOCC2)c1`: -1.84%; `O=C(Nc1cccc(F)c1)c1ccc(S(=O)(=O)N2CCCC2)cc1`: 72.1% (active). Turning to `COc1ccc(C(=O)Nc2ncc3c(n2)-c2ccccc2CC3)cc1`, the inhibition was -1.84%. The same measure for `CN(C)/C=C(\C#N)C(=O)c1cccnc1Oc1ccc(F)cc1F`: -4.48%; for `Cc1oc2nc(SCC(=O)NCc3cccnc3)nc(N)c2c1C`: 5.49%.

In the case of `Cc1ccc(C(=O)N/C(=C/C=C/c2ccccc2)C(=O)NCc2ccco2)cc1`, the inhibition was -5.76%. Next, `CC1CN(c2cc(=O)n(Cc3ccc(F)cc3)c(=O)[nH]2)CC(C)O1` (stereo not drawn): 70.7% (active). Next, `Cc1ccoc1C(=O)Nc1cccc(Oc2ccccc2)c1`: 1.94%; `CC/C(=N/Nc1ccccc1)c1cnnc(SC)n1`: -14.3%; `Cc1ccc(CS(=O)(=O)CCC(=O)NC2CC2)cc1`: -7.25%.

Consider `CCc1nnc(NC(=O)c2cccs2)s1`, for which the inhibition is 60.3% (active).

Regarding `CCOC(=O)C1=C(C)NC2=C(C(=O)CC(C)(C)C2)C1c1ccsc1` (stereo not drawn), the inhibition was -9.3%.

`COc1ccc(-c2cc(C3CCN(c4ncccc4[N+](=O)[O-])CC3)[nH]n2)cc1`: the inhibition is -0.7%. Next, `CCNC(=S)N1CCN(C(=O)c2ccco2)CC1`: -10.9%. For `CCN(CC)Cc1cc(C(C)=O)ccc1O`, the inhibition was -5.02%. Next, `Cc1ccc(S(=O)(=O)c2c(COC(=O)c3cccc(Cl)c3)c(-c3ccccc3)nn2C)cc1`: 3.59%; `Cc1ccc(N2C(=O)C(Cc3ccccc3)NC2=S)cc1` (stereo not drawn): -4.76%; `Cc1ccccc1OCc1nnc(SCC(=O)N2c3ccccc3Sc3ccc(Cl)cc32)o1`: 3.98%.

As for `CCN1C(=O)/C(=C2/Sc3ccc(OC)cc3N2C)SC1=Nc1ccc(C)cc1`, the inhibition is -9.58%. Next, `Cc1ccc(C(=O)NCCNS(=O)(=O)c2ccccc2)cc1`: -5.51%; `O=C(c1ccc(F)cc1)c1c[nH]c(C(=O)NCc2cccnc2)c1`: 3.12%. The same measure for `CCCC(C(=O)n1nc(C)cc1C)C(NS(=O)(=O)c1ccc(C)cc1)c1ccccc1` (stereo not drawn): -12%. The same measure for `CS(=O)(=O)n1nc(-c2ccccc2)nc1NCc1ccco1`: -17.7%. As for `COc1ccc(C2Nc3ccccc3C(=O)N2Cc2ccccc2)cc1Cn1nnc2ccccc21` (stereo not drawn), the inhibition is -11.2%. Take `CC(=O)c1cn(CCCCCCCCCCn2cc(C(C)=O)c(=O)[nH]c2=O)c(=O)[nH]c1=O`: the inhibition was -6.55%. Next, `CCOC(=O)c1c(NC(=S)Nc2ccccc2)sc2c1CCN(C)C2`: -13.1%; `COCc1nnc(NC(=O)CS(=O)(=O)Cc2ccccc2)s1`: -4.96%. Next, `CC(=O)Nc1cccc(NC(=O)c2c(-c3ccccc3)noc2C)c1`: -5.51%; `CCOC(=O)Nc1ccc2c(c1)N(C(=O)CCN1CCN(CCO)CC1)c1ccccc1CC2`: -25.9%. The same measure for `CC1CN(c2cc(=O)n(-c3cccc(Br)c3)c(=O)[nH]2)CC(C)O1` (stereo not drawn): -9.28%; for `COc1ccc(Oc2coc3cc(OC(=O)c4cncc(Br)c4)ccc3c2=O)cc1`: -8.95%; for `COCCCNC(=O)C1CC(=O)N(CCc2ccccc2)C1` (stereo not drawn): -12.8%.

For the compound `COCC(=O)Nc1ccc(Br)cc1`, the inhibition was 2.4%. Consider `CCCCNC(=O)CCn1c(=S)[nH]c2cc3c(cc2c1=O)OCO3`, for which the inhibition is -10.8%.

As for `CCOC(=O)N1CCN(Cc2nc(N)nc(Nc3ccc(C)cc3)n2)CC1`, the inhibition is -13.1%. The same measure for `Cc1cc(OCCOc2cccc3cccnc23)c(C)cc1Cl`: -13.9%; for `CCOC(=O)c1c(C)oc2cc(Br)c(OCC(N)=O)cc12`: -3.79%.

These data come from PubChem BioAssay AID619 (University of Pittsburgh Molecular Library Screening Center, 2007).
